Source: PubChem
Most compounds without a hit are left out; they make up all but 2.4% or so of the library.
HepG2 tox: counter-screen for TGF-b inhibitors: cytotoxicity in HepG2 cells | 410,000 compounds, 0.76% hits | AID 588856 | Potency, µM (top dose mostly 46.1 µM), without a hit: top-dose activity change, negative = cytotoxicity, hits mostly cytotoxic | HepG2 CAGA-GFP viability, ATP luminescence, 18 h
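HepG2 CAGA-GFP cells (1000/well, DMEM with 1% FBS) received compound, then TGF-beta at 500 pg/mL final, and were incubated 18 hours at 37 degrees C. Viability was read by CellTiter-Glo luminescence. Media-only wells were set as complete cell-killing and DMSO as no toxicity.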
ATXN viability: cell viability loss in ATXN counter-screen. S2 cells (HEK-293 line with an ATXN2-luciferase reporter) viability, CellTiter-Fluor protease fluorescence, 24 h. AID 651635. Potency, µM (top dose mostly 56.7 µM), actives largely listed as cytotoxic. 400,000 compounds, 0.49% hits; also: nearly all actives have a fitted effect of over 40% in size
Anesthetic bind: binds horse apoferritin like a general anesthetic. P02791. apoferritin/1-aminoanthracene competitive binding, fluorescence. Potency, µM (series often up to 77.5 µM), for inactives: at the highest dose activity change, negative = displacement, actives largely listed as inhibitors. 350,000 compounds, 0.074% hits. AID 485281; also: % is scaled to controls: 0 for no effect and ±100 for the full control effect; nearly all actives have a fitted effect of over 20% in size
Target sequence (P02791 2-175 limits assumed): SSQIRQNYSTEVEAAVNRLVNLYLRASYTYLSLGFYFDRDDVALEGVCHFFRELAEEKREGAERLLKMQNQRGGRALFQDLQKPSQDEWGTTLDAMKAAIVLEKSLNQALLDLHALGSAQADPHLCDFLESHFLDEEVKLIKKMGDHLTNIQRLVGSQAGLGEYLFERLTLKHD
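Horse-spleen apoferritin (10 uM) in 50% saturated 1-aminoanthracene in PBS was incubated 10 min at room temperature with compound. Fluorescence (ex 380, em 535 nm) was normalized to free and bound 1-AMA, with concentration-response fitted by a four-parameter Hill equation.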
TGFb SMAD3 inh: inhibitors of TGF-b signaling | 410,000 compounds, 1.2% hits | HepG2 CAGA-GFP TGF-b/SMAD3 reporter, GFP fluorescence, 18 h; TGF-beta stimulated, 500 pg/mL final | AID 588855 | Potency, µM (titrated, usually from 46.1 µM), for the others: at the highest dose activity, negative = inhibition, most hits filed as inhibitors; also: % is scaled to controls: 0 for no effect and ±100 for the full control effect; nearly all actives have a fitted effect of over 65% in size
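Smad-responsive CAGA-GFP expression was quantified in HEPG2 cells exposed to compounds and 500 pg/mL final TGF-beta for 18 h at 37 degrees C; unstimulated wells defined full inhibition.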
ATXN2 expr inh: reduces ATXN2 reporter expression in HEK-293 cells; HEK-293 ATXN2-luciferase reporter, luminescence, 24 h; Potency, µM (doses to about 57 µM), for inactives: at the top dose activity change, negative = inhibition, hits mostly inhibitors; 360,000 compounds, 0.72% hits; also: % is scaled to controls: 0 for no effect and ±100 for the full control effect; nearly all actives have a fitted effect of over 55% in size
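ATXN2-luciferase reporter cells (luciferase flanked by upstream and downstream ATXN2 gene portions) were treated 24 h at 37 °C with compounds at up to 57 uM. SteadyGlo luminescence gave expression; GF-AFC fluorescence gave viability.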
* marks the source's active call; other numbers are inactive results; [ ] = remark or other dose. Calls follow the shape of the dose curve; as a rule, active = well fitted curve in the direction sought with a large enough effect; inconclusive = small, poorly fitted or top-dose-only effect, or another doubt; inactive = no such curve, though single readings can be large; an effect the other way counts as inactive or inconclusive. Potency is read from the fitted curve at half-maximal effect.

How did CCOC(=O)Cn1c(COc2ccccc2OC)[n+](C)c2ccccc21 do in these assays?
HepG2 tox: 2%; ATXN viability: inactive; TGFb SMAD3 inh: 4%

How did Oc1[nH]c2ccccc2c1N=NC(=S)NCCc1ccccc1 do in these assays?
HepG2 tox: -50%; ATXN viability: inactive; Anesthetic bind: -13%; TGFb SMAD3 inh: 11µM*; ATXN2 expr inh: -4%

Results for CCC/C=C/C1C(=O)C2OC2C2(OCC(CC)(CC)CO2)C1CO (stereo not drawn) ?
Anesthetic bind: -11%[15.3 µM]

Results for COc1ccccc1CNc1nc(NCc2cccc(OC)c2OC)c2sccc2n1 ?
HepG2 tox: -72%; ATXN viability: inconclusive; TGFb SMAD3 inh: inconclusive; ATXN2 expr inh: 32µM*

What do the screens show for `Cc1cccc(/C=N/NC(=O)c2ccc(NC(=O)c3ccc(Cl)cc3)cc2)n1`?
HepG2 tox: -69%; ATXN viability: inactive; Anesthetic bind: -22%; TGFb SMAD3 inh: 13µM*; ATXN2 expr inh: -23%

What do the screens show for `CCN1CCN(c2cc(C)c3cc(NC(=O)c4cc(Br)ccc4Cl)ccc3n2)CC1`?
HepG2 tox: 10µM*; Anesthetic bind: 11%; TGFb SMAD3 inh: inconclusive; ATXN2 expr inh: inconclusive

Results for CCCCN(CCCC)c1ccc(C=Nc2ccc(/C=C/c3ccnc4ccccc34)cc2)cc1C ?
HepG2 tox: -27%; TGFb SMAD3 inh: -7%

What do the screens show for `C[C@H]1CN([C@@H](C)CO)C(=O)Cc2cc(NS(=O)(=O)c3cccs3)ccc2O[C@H]1CN(C)S(=O)(=O)c1cn(C)cn1`?
HepG2 tox: -19%; ATXN viability: inactive; TGFb SMAD3 inh: 12%; ATXN2 expr inh: 3%

How did Cc1ccc(-n2cc(CN3CCC(CO)(Cc4cccc(C(F)(F)F)c4)CC3)cn2)cc1 do in these assays?
HepG2 tox: 11µM*; ATXN viability: inactive; Anesthetic bind: -21%; TGFb SMAD3 inh: inconclusive; ATXN2 expr inh: -34%[11.3 µM]

Results for CC(C)NC[C@@H](C(=O)N1CCN(c2ncnc3c2[C@H](C)C[C@H]3O)CC1)c1ccc(Cl)cc1 ?
ATXN2 expr inh: 19µM*

What do the screens show for `O=S(=O)(NCCc1csc(-c2ccc(F)cc2)n1)c1ccc(Cl)cc1`?
HepG2 tox: -24%; ATXN viability: inconclusive; Anesthetic bind: -10%; TGFb SMAD3 inh: inconclusive; ATXN2 expr inh: 16µM*

Results for CN(CC(=O)O)c1ccc(/C=C2\C=Cc3ccccc32)cc1 ?
HepG2 tox: 2%; TGFb SMAD3 inh: inconclusive

What do the screens show for `O=C(NCc1ccc(Cl)cc1)c1cc2ccc3cccnc3c2[nH]1`?
HepG2 tox: -17%; Anesthetic bind: -9%; TGFb SMAD3 inh: -4%

How did Cc1cccc(C)c1OCC(=O)Nc1nonc1-c1ccc(Br)cc1 do in these assays?
HepG2 tox: -41%; ATXN viability: inconclusive; Anesthetic bind: -6%; TGFb SMAD3 inh: inconclusive; ATXN2 expr inh: inconclusive

What do the screens show for `CC(C)c1ccc(NC(=O)C2Cc3c(-c4ccc5c(c4)OCO5)ccnc3O2)cc1` (stereo not drawn)?
HepG2 tox: -6%; ATXN viability: inconclusive; TGFb SMAD3 inh: 27%; ATXN2 expr inh: 7%

What do the screens show for `CO[C@@H]1/C=C\CC(=O)N[C@@H](C)C(=O)OC[C@@H](OC)[C@H](C)/C=C\CC(=O)OC[C@H]1C`?
Anesthetic bind: -2%[15.3 µM]

How did Cc1ccc(S(=O)(=O)N2CCc3cc(C(=O)N(C)Cc4ccccc4)ccc32)cc1 do in these assays?
HepG2 tox: 2%; ATXN viability: 7.1µM*; Anesthetic bind: 43%; TGFb SMAD3 inh: inconclusive; ATXN2 expr inh: -39%

What do the screens show for `Cc1cc(C)n(-c2nc(Nc3ccccc3C(F)(F)F)nc(-n3nc(C)cc3C)n2)n1`?
HepG2 tox: 1%; ATXN viability: inconclusive; Anesthetic bind: -14%; TGFb SMAD3 inh: inconclusive; ATXN2 expr inh: 22µM*

What do the screens show for `CN1CCN(C2Cc3ccccc3Sc3cc(C(F)(F)F)ccc32)CC1` (stereo not drawn)?
HepG2 tox: 20µM*; TGFb SMAD3 inh: inconclusive; ATXN2 expr inh: inconclusive

What do the screens show for `CCC(C)(C)n1nnnc1C(c1cccs1)N1CCc2ccccc21` (stereo not drawn)?
HepG2 tox: -31%; ATXN viability: inactive; Anesthetic bind: 0%; TGFb SMAD3 inh: 13µM*; ATXN2 expr inh: inconclusive

What do the screens show for `CC#CC[N+](C)(C)CCCCCCCCCCCC`?
HepG2 tox: -46%; ATXN viability: inconclusive; Anesthetic bind: -8%; TGFb SMAD3 inh: inconclusive; ATXN2 expr inh: 25µM*

How did O=[N+]([O-])c1cccnc1S(=O)(=O)c1ccccc1 do in these assays?
HepG2 tox: 3.5µM*; ATXN viability: inconclusive; Anesthetic bind: 0%; TGFb SMAD3 inh: 11µM*; ATXN2 expr inh: -31%

How did COc1ccc(C2=Nn3c(nnc3-c3ccc(OC)cc3OC)SC2)c(OC)c1 do in these assays?
Anesthetic bind: -22%

Results for O=C(O)CCn1cc(/C=C/C(=O)c2ccc(Cl)cc2)c(-c2ccc(Br)cc2)n1 ?
HepG2 tox: 16µM*; ATXN viability: inactive; Anesthetic bind: -9%; TGFb SMAD3 inh: inconclusive; ATXN2 expr inh: inconclusive

What do the screens show for `CCN(CC)CCN1CCN(c2cncc(-c3ccc4ccccc4c3)n2)CC1`?
HepG2 tox: 13µM*; ATXN viability: inconclusive; TGFb SMAD3 inh: inconclusive; ATXN2 expr inh: -23%

How did CCOc1ccc(-c2cn3c(n2)sc2cc(C(=O)NCCCN(CC)CC)ccc23)cc1 do in these assays?
HepG2 tox: 10µM*; ATXN viability: 13µM*; Anesthetic bind: -6%; TGFb SMAD3 inh: inconclusive; ATXN2 expr inh: 8.9µM*

Results for Cc1cccc2sc(NNC(=O)c3ccc(S(=O)(=O)N4CCCC(C)C4)cc3)nc12 (stereo not drawn) ?
HepG2 tox: -61%; ATXN viability: inactive; Anesthetic bind: -22%; TGFb SMAD3 inh: 13µM*; ATXN2 expr inh: inconclusive

Results for CC(=O)c1cccc(NC(=O)CSc2nc(=O)n(Cc3cccnc3)c3c2CCC3)c1 ?
HepG2 tox: 0%; ATXN viability: inactive; Anesthetic bind: -3%; TGFb SMAD3 inh: 3%; ATXN2 expr inh: -1%

What do the screens show for `NCCOc1ccc(C2CCCCC2)cc1`?
HepG2 tox: -52%; ATXN viability: inactive; Anesthetic bind: inconclusive; TGFb SMAD3 inh: inconclusive

What do the screens show for `Cc1ccc(C(=O)Nc2ccc3c(c2)OCCO3)c(C)c1`?
HepG2 tox: -30%; ATXN viability: inactive; Anesthetic bind: -4%; TGFb SMAD3 inh: 10%; ATXN2 expr inh: 5µM*

How did CCOc1ccc(C(=O)N/N=C(\c2ccccc2)c2ccccn2)cc1 do in these assays?
HepG2 tox: -37%; ATXN viability: inconclusive; Anesthetic bind: inconclusive; TGFb SMAD3 inh: inconclusive; ATXN2 expr inh: 7.9µM*
